± gives the standard deviation.
What follows are sequences tested on MILI (PIWIL2) piRISC loaded with L1MC piRNA (26 nt) (assay: pre-steady-state target cleavage rate (min^-1); guide: L1MC piRNA 5'p-UAACUAAAUACUAUGCAAGCUGUAGG; MIWI and MILI are mouse PIWI proteins and EfPiwi is from a freshwater sponge; tags in brackets are library labels; higher = faster piRNA-guided slicing of the target). Conditions: auxiliary factor: 500 nM mouse GTSF1.
In short: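 Cleave-'n-Seq used a transcribed, DNA-blocked target RNA library at 0.1 nM and active affinity-purified piRISC with one synthetic guide at 1 nM, with or without 500 nM GTSF1 partner protein, in HEPES–potassium acetate buffer at 33 °C for 0–8 or 0–960 min. Uncleaved targets were sequenced and normalised to depth and to weakly complementary targets, and three trials were pooled with k3 capped at 0.0001 min^-1. The pre-steady-state cleavage rate was estimated by a burst-and-steady-state fit.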

Sequence | pre-steady-state target cleavage rate
UCCUCCAACAGCUUGCAUAGUAUUAAGUUA | 0.135 ± 0.021
UCCUGGAUGUCCUUGCAUAGUAUCUUAGUUA | 0.0833 ± 0.017
UCCUGCUACAGCUUGCAUAGUACUUAGUUA | 0.233 ± 0.026
UCCUGGAUGUGCUUGCAAAGUAUUUAGUUA | 0.0492 ± 0.011
UCCUGGAUCAGCUUGGAUAGUAUAUAGUUA | 0.124 ± 0.018
UCCUGGAUGAGCUUCCAAAGUAUUUAGUUA | 0.0331 ± 0.0072
UCCUGGUACAGCUUGCAUAAUAUUUAGUUA | 0.338 ± 0.068
UCCUGGAACAGCUUCGUUAGUAUUUAGUUA | 0.181 ± 0.013
UCCUGGAUGUGCUUGCAUACAAUUUAGUUA | 0.00405 ± 0.0039
UCCUGGAUGUCCUUGGAUAGUAAUUAGUUA | 0.411 ± 0.1
UCCUGGUCAGCUUGCAUAGUAUUUAGUUA | 0.269 ± 0.016
UCCUGGAUGUGGAAGCAUAGUAUUUAGUAA | 0.0306 ± 0.0062
UCCUGGAUGUCCUUGCUUAGUAUAUAGUUA | 0.0347 ± 0.0085
UCCUGGAUGUCGUUGCAUAAUAUUUAGUUA | 0.0662 ± 0.017
UCCUGGAACAGCUUGCUUAGUAUUUACUUA | 0.187 ± 0.032
UCCUGGAUGUCGUUGAAUAGUAUUUAGUUA | 0.0817 ± 0.015
UCCUGGAUGUCGUCGCAUAGUAUUUAGUUA | 0.0893 ± 0.012
UCCUGGAUGUCGUUGCAUAGUAUUUGAGUUA | 0.145 ± 0.034
UCCUGCUACAGCUUGGAUAGUAUUUAGUAA | 0.214 ± 0.032
UCCUGCUACAGCCUGCAUAGUAUUUAGUUA | 0.279 ± 0.025

Sequence | pre-steady-state target cleavage rate
UCCUGGAUGUCGAUGCAUAGUAUAUUAGUUA | 0.0713 ± 0.015
UCCUGGAUGUCGUCUGCAUAGUAUUUAGUUA | 0.106 ± 0.015
UCCUGGAUGUCCUUGCAUGGUAUUUAGUUA | 0.0346 ± 0.011
UCCUGGAUGUCCUUGCAUAGUAUAUUAGUUA | 0.188 ± 0.034
UCCUGGAUGUCGAUGCAUAGUAAAUAGUUA | 0.0191 ± 0.0068
UCCUGGAUGUCGAUGCAUAGUGAUUUAGUUA | 0.00445 ± 0.0044
UCCUGGUACAGCUUGCAAUGUAUUUAGUUA | 0.0755 ± 0.013
UCCUGGAUGUCGAUGCAUAGUAUAUAGUUA | 0.143 ± 0.028
UCCUGCUACAGGUUGCAUAGUAUUUAGAUA | 0.114 ± 0.033
UCCUGGAUGUCGUUGCAUAGUAUUUAGUUU [g2:g18:cont:t1U] | 0.128 ± 0.016
UCCUGGAUGUCCUUGCUUAGUAUUUUGUUA | 0.0587 ± 0.018
UCCUGCUACAGCUUGCAUAUUAUUUAGUUA | 0.11 ± 0.016
UCCUGGUACAGCAUGCAUAGUAUUUUGUUA | 0.11 ± 0.022
UCCUGGAUGAGGUUGCAUUGUAUUUAGUUA | 0.0484 ± 0.01
UCCUGGAUGUCGAUGCAUAGUACUUUAGUUA | 0.0153 ± 0.0039
UCCUGGAUGUCCUUGCAUAGUUUUAAGUUA | 0.0115 ± 0.0059
UCCUGGAUGUCGUUGCAUAGUAUCUUAGUUA | 0.0991 ± 0.021
UCCUGGAUGUCCUUGAUAGUAUUUAGUUA | 0.00551 ± 0.0039
UCCUCCAUCAGCUUGCAUAGUAUUUAGUAA | 0.165 ± 0.024
UCCUGGAACAGCUUCCAAAGUAUUUAGUUA | 0.137 ± 0.015

Source: the supplement of paper PMC10338343
